Experimental data published in PubChem BioAssay (NCI).
Compounds without any hit were thinned out: in the full panel of roughly 83,000, 20% have a hit.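 Treatment: one concentration, 48 hours, 96-well format. Scoring: percent growth, with anything below 10 considered active.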 The source made the active and inactive calls.

Assays:
Assay in all cases: NCI-60 one-dose screen, 48 h (100 = growth as untreated, 0 = no growth, -100 = all killed)
Conditions in all cases: 10 µM unless noted
DU-145 prostate = system: DU-145 prostate
K-562 leukemia = system: K-562 leukemia
MALME-3M melanoma = system: MALME-3M melanoma
MDA-MB-231 breast = system: MDA-MB-231 breast
RXF 393 renal = system: RXF 393 renal
SF-268 CNS = system: SF-268 CNS
SF-295 CNS = system: SF-295 CNS
SF-539 CNS = system: SF-539 CNS
UACC-257 melanoma = system: UACC-257 melanoma
M14 melanoma = system: M14 melanoma
HCT-15 colon = system: HCT-15 colon
HT29 colon = system: HT29 colon
SNB-75 CNS = system: SNB-75 CNS
SNB-19 CNS = system: SNB-19 CNS
U251 CNS = system: U251 CNS
PC-3 prostate = system: PC-3 prostate
SK-MEL-5 melanoma = system: SK-MEL-5 melanoma
UACC-62 melanoma = system: UACC-62 melanoma
LOX IMVI melanoma = system: LOX IMVI melanoma
SK-MEL-28 melanoma = system: SK-MEL-28 melanoma

Measured: growth

COc1ccc(-c2conc2-c2ccccc2)cc1
active: RXF 393 renal -21.8% | SF-539 CNS -23.4% | M14 melanoma 6.54% | SNB-75 CNS -12.4%
inactive: DU-145 prostate 11.5% | K-562 leukemia 13.3% | MALME-3M melanoma 56.2% | MDA-MB-231 breast 11.6% | SF-268 CNS 44.6% | SF-295 CNS 16.3% | UACC-257 melanoma 71.5% | HCT-15 colon 17.9% | HT29 colon 53.1% | SNB-19 CNS 30.1% | U251 CNS 20.9% | PC-3 prostate 20% | SK-MEL-5 melanoma 22.4% | UACC-62 melanoma 17.8% | LOX IMVI melanoma 38.8% | SK-MEL-28 melanoma 55.3%

Cc1ccc(/C=N\NC(=O)c2[nH]c3ccc(F)cc3c2-c2ccccc2)cc1
active: DU-145 prostate -2.21% | SF-295 CNS -6.59% | HT29 colon 2.07% | SK-MEL-5 melanoma -17.1%
inactive: K-562 leukemia 16.9% | MALME-3M melanoma 15.6% | MDA-MB-231 breast 36.5% | RXF 393 renal 47.6% | SF-268 CNS 38.9% | SF-539 CNS 21.4% | UACC-257 melanoma 59.7% | M14 melanoma 24.1% | HCT-15 colon 24.1% | SNB-75 CNS 13.7% | SNB-19 CNS 45.9% | U251 CNS 12.4% | PC-3 prostate 15% | UACC-62 melanoma 44.9% | LOX IMVI melanoma 26.5% | SK-MEL-28 melanoma 71.5%

CCc1cccc2c3c(sc12)C(c1ccc(Cl)cc1)C(C#N)=C(N)O3 (stereo not given)
inactive: DU-145 prostate 19.3% | MALME-3M melanoma 54.6% | MDA-MB-231 breast 31.6% | SF-268 CNS 54.1% | UACC-257 melanoma 80% | HCT-15 colon 13.8% | SNB-19 CNS 27.1% | U251 CNS 24.7% | SK-MEL-5 melanoma 29% | UACC-62 melanoma 22.1% | LOX IMVI melanoma 26.6% | SK-MEL-28 melanoma 63.4%
active: K-562 leukemia 6.13% | RXF 393 renal -18.8% | SF-295 CNS 2.87% | SF-539 CNS -15.4% | M14 melanoma 5.36% | HT29 colon 6.86% | SNB-75 CNS -10.2% | PC-3 prostate 7.23%

C=C1C(=O)O[C@H]2[C@H]1CC/C(COC(=O)C(C)c1ccc(CC(C)C)cc1)=C\CC[C@@]1(C)O[C@@H]21 (stereo not given in full)
active: K-562 leukemia -4.97% | MALME-3M melanoma -25.6% | MDA-MB-231 breast -58% | RXF 393 renal -50.1% | HCT-15 colon -56.1% | HT29 colon -54.1% | U251 CNS 1.42% | SK-MEL-5 melanoma 7.78% | UACC-62 melanoma 6.52% | LOX IMVI melanoma -89.1% | SK-MEL-28 melanoma 5.16%
inactive: DU-145 prostate 47.2% | SF-268 CNS 33.8% | SF-295 CNS 83.1% | SF-539 CNS 22.1% | UACC-257 melanoma 47.9% | M14 melanoma 16.1% | SNB-75 CNS 56.6% | SNB-19 CNS 64.1% | PC-3 prostate 16.4%

COc1cccc(OC)c1C(=O)N[C@@H]1C(=O)N2[C@@H]1SC(C)(C)[C@@H]2C(=O)O
inactive: DU-145 prostate 115% | K-562 leukemia 110% | MALME-3M melanoma 93.9% | MDA-MB-231 breast 102% | RXF 393 renal 125% | SF-268 CNS 109% | SF-295 CNS 105% | SF-539 CNS 108% | UACC-257 melanoma 103% | M14 melanoma 97.9% | HCT-15 colon 108% | HT29 colon 98.9% | SNB-75 CNS 98.9% | SNB-19 CNS 107% | U251 CNS 106% | PC-3 prostate 86.3% | SK-MEL-5 melanoma 105% | UACC-62 melanoma 109% | LOX IMVI melanoma 100% | SK-MEL-28 melanoma 105%

N#Cc1ccc(NC(=O)c2sc3nc4c(cc3c2N)C(=O)CCC4)cc1
inactive: DU-145 prostate 94.9% | K-562 leukemia 108% | MALME-3M melanoma 89.3% | MDA-MB-231 breast 109% | RXF 393 renal 119% | SF-268 CNS 102% | SF-295 CNS 82.4% | SF-539 CNS 99.8% | UACC-257 melanoma 106% | M14 melanoma 106% | HCT-15 colon 101% | HT29 colon 84.9% | SNB-75 CNS 113% | SNB-19 CNS 102% | U251 CNS 106% | PC-3 prostate 107% | SK-MEL-5 melanoma 92.6% | UACC-62 melanoma 99.3% | LOX IMVI melanoma 112% | SK-MEL-28 melanoma 106%

CC1=C([Se]CC(OC(=O)[C@@H](CSSC(C)(C)C)NC(=O)OC(C)(C)C)C(=O)NC(C)(C)C)C(=O)c2ccccc2C1=O (stereo not given in full)
inactive: K-562 leukemia 31.9%
active: DU-145 prostate -98.7% | MALME-3M melanoma -65.8% | MDA-MB-231 breast -42.2% | RXF 393 renal -67.3% | SF-268 CNS -96.6% | SF-295 CNS -42.2% | SF-539 CNS -100% | UACC-257 melanoma -60% | M14 melanoma -84.8% | HCT-15 colon -28.6% | HT29 colon -6.98% | SNB-75 CNS -95.8% | SNB-19 CNS -90.8% | U251 CNS -86.5% | PC-3 prostate -71.6% | SK-MEL-5 melanoma -97.6% | UACC-62 melanoma -88.1% | LOX IMVI melanoma -61.9% | SK-MEL-28 melanoma -96.3%

COc1cc(CCC[P+](c2ccccc2)(c2ccccc2)c2ccccc2)c(OC)c(OC)c1OC
inactive: DU-145 prostate 79.6% | K-562 leukemia 39.8% | MALME-3M melanoma 53.7% | MDA-MB-231 breast 61.5% | RXF 393 renal 54.2% | SF-268 CNS 64.7% | SF-295 CNS 82.5% | SF-539 CNS 57.7% | UACC-257 melanoma 60.7% | M14 melanoma 62% | HCT-15 colon 68.2% | HT29 colon 112% | SNB-75 CNS 29.7% | SNB-19 CNS 78% | U251 CNS 77.7% | PC-3 prostate 75.6% | SK-MEL-5 melanoma 76% | UACC-62 melanoma 31.1% | LOX IMVI melanoma 79.2% | SK-MEL-28 melanoma 74.4%

CCCCNC(=O)Oc1ccc(/C(=C(\C)c2ccc(Cl)cc2)c2ccc(OCCN3CCCCC3)cc2)cc1
inactive: DU-145 prostate 90.4% | K-562 leukemia 21.6% | MALME-3M melanoma 81.7% | MDA-MB-231 breast 94% | RXF 393 renal 79.5% | SF-268 CNS 76.1% | SF-295 CNS 91.7% | SF-539 CNS 71.7% | UACC-257 melanoma 35.5% | M14 melanoma 68.2% | HCT-15 colon 23.8% | HT29 colon 10.9% | SNB-75 CNS 80.3% | SNB-19 CNS 93.5% | U251 CNS 59.3% | PC-3 prostate 63.8% | SK-MEL-5 melanoma 74.2% | UACC-62 melanoma 83% | LOX IMVI melanoma 79.8% | SK-MEL-28 melanoma 80.1%

O=C1CN(CCN2CC(=O)N(Cc3ccccc3)C(=O)C2)CC(=O)N1Cc1ccccc1
inactive: DU-145 prostate 117% | K-562 leukemia 107% | MALME-3M melanoma 103% | MDA-MB-231 breast 102% | RXF 393 renal 108% | SF-268 CNS 103% | SF-295 CNS 109% | SF-539 CNS 115% | UACC-257 melanoma 98.4% | M14 melanoma 109% | HCT-15 colon 113% | HT29 colon 108% | SNB-75 CNS 88% | SNB-19 CNS 107% | U251 CNS 100% | PC-3 prostate 93.9% | SK-MEL-5 melanoma 100% | UACC-62 melanoma 103% | LOX IMVI melanoma 96.3% | SK-MEL-28 melanoma 107%

O=C(N/N=C/[C@H](O)[C@H](O)[C@H](O)CO)c1ccc(NC(=O)c2cccnc2)cc1
inactive: DU-145 prostate 111% | K-562 leukemia 105% | MALME-3M melanoma 108% | MDA-MB-231 breast 94.5% | RXF 393 renal 107% | SF-268 CNS 98.6% | SF-295 CNS 101% | SF-539 CNS 98.5% | UACC-257 melanoma 99.8% | M14 melanoma 102% | HCT-15 colon 106% | HT29 colon 104% | SNB-75 CNS 97.4% | SNB-19 CNS 97.7% | U251 CNS 105% | PC-3 prostate 96.3% | SK-MEL-5 melanoma 104% | UACC-62 melanoma 96.2% | LOX IMVI melanoma 99.1% | SK-MEL-28 melanoma 112%

Nc1nn(C(=O)Nc2ccc(Cc3ccccc3)cc2)c2ccc(Cl)cc12
active: K-562 leukemia 3.86% | SF-539 CNS -19.2%
inactive: DU-145 prostate 85.6% | MALME-3M melanoma 55.9% | MDA-MB-231 breast 59.7% | RXF 393 renal 93.3% | SF-268 CNS 81.4% | SF-295 CNS 27% | UACC-257 melanoma 42.1% | M14 melanoma 37.2% | HCT-15 colon 36.6% | HT29 colon 74% | SNB-75 CNS 122% | SNB-19 CNS 83.4% | U251 CNS 65.9% | PC-3 prostate 74.7% | SK-MEL-5 melanoma 35.9% | UACC-62 melanoma 13.3% | LOX IMVI melanoma 39% | SK-MEL-28 melanoma 106%

O=[N+]([O-])c1ccc(Oc2nc(Nc3ccc(O[C@H]4CO[C@H]5[C@@H]4OC[C@@H]5O)c(Cl)c3)ncc2F)c(Cl)c1
inactive: DU-145 prostate 27.3% | K-562 leukemia 22.2% | MALME-3M melanoma 18.6% | MDA-MB-231 breast 26.8% | RXF 393 renal 13.6% | SF-268 CNS 31.6% | SF-295 CNS 26.4% | SF-539 CNS 19.5% | UACC-257 melanoma 43.9% | M14 melanoma 23.9% | HCT-15 colon 26.2% | HT29 colon 24.8% | SNB-19 CNS 56.6% | U251 CNS 23.6% | PC-3 prostate 34% | LOX IMVI melanoma 16.7% | SK-MEL-28 melanoma 32.3%
active: SNB-75 CNS -2.13% | SK-MEL-5 melanoma -90.9% | UACC-62 melanoma -8.64%

CN1CCN(c2ccc(-c3cc4c(Nc5ccc(F)c(Cl)c5)ncnn4c3)cc2)CC1
active: K-562 leukemia 0.617% | HCT-15 colon -12.8% | HT29 colon 7.09% | LOX IMVI melanoma -53.6%
inactive: DU-145 prostate 44.1% | MALME-3M melanoma 28.5% | MDA-MB-231 breast 91.1% | RXF 393 renal 79.8% | SF-268 CNS 69.2% | SF-295 CNS 84.8% | SF-539 CNS 50.5% | UACC-257 melanoma 69.2% | M14 melanoma 66.7% | SNB-75 CNS 80.5% | SNB-19 CNS 103% | U251 CNS 66% | PC-3 prostate 80.8% | SK-MEL-5 melanoma 87.5% | UACC-62 melanoma 53.2% | SK-MEL-28 melanoma 71.5%

C=C1CC[C@H](C(C)C)[C@@H]2[C@H]1[C@H]1CC(=C)[C@@H](O)CC[C@@](C)(O)[C@@H]2O1
inactive: DU-145 prostate 102% | K-562 leukemia 97.8% | MALME-3M melanoma 98% | MDA-MB-231 breast 105% | RXF 393 renal 108% | SF-268 CNS 94.7% | SF-295 CNS 98.4% | SF-539 CNS 98.1% | UACC-257 melanoma 86.2% | M14 melanoma 98.6% | HCT-15 colon 107% | HT29 colon 101% | SNB-75 CNS 88.1% | SNB-19 CNS 91.5% | U251 CNS 106% | PC-3 prostate 89.9% | SK-MEL-5 melanoma 100% | UACC-62 melanoma 92.8% | LOX IMVI melanoma 93.8% | SK-MEL-28 melanoma 105%
